Records with an inconclusive call do not appear. Entries that show only a call come without a potency. Activity calls are given as the source filed them. Unless noted, calls come from the whole dose curve; as a rule, active = well fitted curve in the direction sought with a large enough effect; inconclusive = small, poorly fitted or top-dose-only effect, or another doubt; inactive = no such curve, though single readings can be large; an effect the other way counts as inactive or inconclusive.

Sequence of Calcium and integrin-binding protein 1 (Homo sapiens) (Q99828 whole entry, looked up): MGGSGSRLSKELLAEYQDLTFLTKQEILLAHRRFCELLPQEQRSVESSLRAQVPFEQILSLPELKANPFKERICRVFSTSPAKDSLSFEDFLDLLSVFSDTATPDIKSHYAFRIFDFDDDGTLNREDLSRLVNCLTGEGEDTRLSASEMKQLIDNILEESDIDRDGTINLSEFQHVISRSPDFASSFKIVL
Sequence of Cytochrome P450 2D6 (Homo sapiens) (P10635 whole entry, looked up): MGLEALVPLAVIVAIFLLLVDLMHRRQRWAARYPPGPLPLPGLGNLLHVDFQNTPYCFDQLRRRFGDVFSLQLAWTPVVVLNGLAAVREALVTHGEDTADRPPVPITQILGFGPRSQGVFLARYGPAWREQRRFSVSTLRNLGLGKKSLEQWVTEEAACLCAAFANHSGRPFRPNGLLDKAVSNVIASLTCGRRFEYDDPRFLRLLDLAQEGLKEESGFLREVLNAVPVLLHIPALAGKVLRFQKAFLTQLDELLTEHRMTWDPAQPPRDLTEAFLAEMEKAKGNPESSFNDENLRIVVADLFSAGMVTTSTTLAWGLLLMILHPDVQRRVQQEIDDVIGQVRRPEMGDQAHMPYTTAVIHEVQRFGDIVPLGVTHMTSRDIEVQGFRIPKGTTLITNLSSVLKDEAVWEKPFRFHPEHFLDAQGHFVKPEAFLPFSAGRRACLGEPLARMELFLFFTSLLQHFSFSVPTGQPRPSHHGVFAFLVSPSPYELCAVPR

In one experiment the target is Calcium and integrin-binding protein 1 (Homo sapiens) (UniProt Q99828). The experiment in a line: Primary qHTS for Identification of Calcium Integrin Binding Protein 1 (CIB1) Competitor (AID 1508620).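 Note: GST tagged CIB1 binding a fluorescein labelled alphaIIb integrin peptide tracer; top concentration of the series differs between compounds.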 Conditions: CIB1-GST / FITC-alphaIIb peptide fluorescence polarization; series mostly up to 114 µM. In outline:
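Fluorescence polarization competition: CIB1-GST (1 uM final) preincubated with compound 15 min at room temperature, then FITC-labeled alphaIIb peptide (100 nM final) added for another 15 min. Polarization read at Ex 480/Em 540.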
A general note: In qHTS, concentration-response curves come from the screen itself.
Consider `COc1ccc(-c2nc(-c3ccc(-c4cccc(Cl)c4)o3)[nH]c2-c2ccc(OC)cc2)cc1`, for which the Potency result is “inactive”. Turning to `O=[N+]([O-])c1cn2c(n1)OCC(OCc1ccc(OC(F)(F)F)cc1)C2` (centres undefined), the Potency entry is “inactive”. Take `Cc1cc(Nc2ncc3cc(-c4c(Cl)cccc4Cl)c(=O)n(C)c3n2)ccc1F`: the Potency result was “inactive”.

For `COc1ccc(-n2[nH]c(=O)c3[nH]c4cc(Cl)ccc4c(=O)c3c2=O)c(C)c1`, the Potency entry is “inactive”. Regarding `CC(=O)NC[C@H]1CN(c2ccc(N3CCN(C(=O)CO)CC3)c(F)c2)C(=O)O1`, the Potency entry was “inactive”. The same measure, in the same setting: under `C[C@@H]1O[C@@H](O[C@H]2[C@H](O[C@H]3CC[C@@]4(C)C(CC[C@]5(C)C4C=C[C@]46OC[C@@]7(CCC(C)(C)C[C@H]74)[C@@H](O)C[C@]65C)[C@]3(C)CO)O[C@H](CO)[C@@H](O)[C@@H]2O[C@@H]2O[C@H](CO)[C@@H](O[C@@H]3O[C@@H](C)[C@H](O)[C@@H](O)[C@H]3O)[C@H](O)[C@H]2O)[C@H](O)[C@H](O)[C@H]1O` (some centres undefined) stands “inactive”.

For `CN(C)CCn1cc(S(=O)(=O)c2cccc(F)c2)c2cccnc21`, the Potency result is “inactive”. In the case of `OC1CCC(Nc2ncc3nc(Nc4c(F)cc(F)cc4F)n([C@H]4CCOC4)c3n2)CC1` (some centres undefined), the Potency result was “inactive”. In the case of `Cn1ncnc1COc1nn2c(-c3cc(F)ccc3F)nnc2cc1C(C)(C)C`, the Potency result was “inactive”. Same read-out and setting: for `CC[C@@](C)(Nc1ccnc(-c2c[nH]c3ncccc23)n1)C(=O)NCC(F)(F)F` the value was “inactive”. As for `CC(C)(C)NS(=O)(=O)c1cncc(-c2cc(F)c3nc(N)nn3c2)c1`, the Potency entry is “inactive”. For the compound `c1cc(OCCCN2CCCCC2)ccc1CN1CCCCC1`, the Potency entry is “inactive”. On the same count and under the same terms, under `CC(C)=CCCC1(C)C=Cc2c(c(C)cc3c2[nH]c2ccccc23)O1` (centres undefined) stands “inactive”. With `COC(=O)[C@@]1(c2ccc(C)cc2)C[C@H]1CN1CCC(O)(c2ccccc2)CC1`, the Potency result is “inactive”. Consider `Oc1ccc2nc(CN3CCC(Cc4ccccc4F)CC3)[nH]c2c1`, for which the Potency result was “inactive”. As to `CCN(CC)Cc1ccc(C(=O)N(CCc2ccccc2OC)[C@@H]2CCNC2)cc1`, the Potency entry is “inactive”. Regarding `CS(=O)(=O)c1ccc([C@H](CC2CCCC2)C(=O)Nc2nccs2)cc1`, the Potency entry is “inactive”. As for `CS(=O)(=O)NCC1CCC(Nc2nc3c(s2)CCSc2ccccc2-3)CC1` (centres undefined), the Potency entry is “inactive”. The same measure, in the same setting: under `CC(C)(C)CCN1C[C@@H]2C(CNC(=O)c3cc(Cl)cc(Cl)c3)[C@@H]2C1` (some centres undefined) stands “inactive”.

On to `CNS(=O)(=O)CC1CCC(N(C)c2ncnc3[nH]ccc23)CC1` (centres undefined), for which the Potency entry was “inactive”. With `C=C(F)c1sc(CNCCCNc2cc(=O)c3ccccc3[nH]2)c(C)c1Br`, the Potency result was “inactive”. In the case of `CCC(CC)C(=O)Nc1sc2c(c1C#N)CCC(C(C)(C)CC)C2` (centres undefined), the Potency entry is “inactive”. The same measure, in the same setting: under `CCC(C)C(=O)OC1CC(C)C=C2C=CC(C)C(CCC(O)CC(O)CC(=O)O)C21` (centres undefined) stands “inactive”; under `CCc1cccc(CC)c1NC(=O)c1nn(C)c2c1CCc1cnc(Nc3ccc(C(=O)NC4CCN(C)CC4)cc3OC(F)(F)F)nc1-2`, “inactive”.

With `Cc1cccc(-c2[nH]c(Cc3cccc(C(N)=O)c3)nc2-c2ccc3nccnc3c2)n1`, the Potency result is “inactive”. For `CCCC(=O)C1CCN(c2ncnc3c2CN(C(=O)c2ccc(-c4ccccc4)cc2)CC3)CC1`, the Potency entry is “inactive”. The same measure, in the same setting: for `Nc1nc2c(c(N3CCNCC3)n1)CCC1=C2[C@@H]2CCCC[C@@H]2O1` the value was “inactive”.

As to `Cc1noc(-c2ccc(-c3ccc(CC(=O)O)cc3)cc2)c1NC(=O)O[C@H](C)c1ccccc1`, the Potency entry is “inactive”. Take `CC1CCCCN1S(=O)(=O)c1ccc(N2CCCC2=O)cc1` (centres undefined): the Potency entry is “inactive”. On the same count and under the same terms, under `Cc1ccc(S(=O)(=O)Nc2ccccc2N2CCCCC2)s1` stands “inactive”; under `C=CC(=O)Nc1cc(Nc2nccc(-c3c[nH]c4ccccc34)n2)c(OC)cc1N(C)CCN(C)C`, “inactive”.

Regarding `O=S(=O)(NC1CCC(c2cc(F)ccc2F)(S(=O)(=O)c2ccc(Cl)cc2)CC1)C(F)(F)F` (centres undefined), the Potency result was “inactive”. With `O=C(Nc1ccc(-c2ccncc2)cc1)N[C@H](CO)c1ccccc1`, the Potency result is “inactive”. Regarding `CC(=O)O[C@H]1C(=O)[C@@]2(C)[C@H]([C@H](OC(=O)c3ccccc3)[C@]3(O)C[C@H](OC(=O)[C@H](O)[C@@H](NC(=O)c4ccccc4)c4ccccc4)C(C)=C1C3(C)C)[C@]1(OC(C)=O)CO[C@@H]1C[C@@H]2O`, the Potency result was “inactive”. With `COc1cc2ncnc(Nc3ccc(O)cc3)c2cc1OC`, the Potency entry is “inactive”. Turning to `Cn1nc(C(C)(C)C)cc1C(=O)NC(Cc1cccc(Cl)c1)C(=O)NCC#N` (centres undefined), the Potency entry is “inactive”. For `COc1cc(Nc2nc3ccccc3nc2NS(=O)(=O)c2ccc(NC(=O)c3ccc(OC)c(C)c3)cc2)cc(OC)c1`, the Potency entry is “inactive”. The same measure, in the same setting: under `Cc1ccc(S(=O)(=O)n2ccc(-c3c(-c4ccc(Cl)cc4)noc3C)n2)cc1` stands “inactive”. Same read-out and setting: under `Cc1csc(NC(=O)c2ccc(COc3cccc(Cl)c3)o2)n1` stands “inactive”.

The next experiment addresses Cytochrome P450 2D6 (Homo sapiens) (UniProt P10635). Briefly: Cytochrome P450 family 2 subfamily D member 6 (CYP2D6) small molecule antagonists: luciferase biochemical (cell-free) qHTS assay (AID 1645840; active = well fitted curve in the direction sought with a large enough effect in the repeat runs; an effect the other way counts as inactive or inconclusive; note: nearly all actives have a fitted effect of over 55% in size; note: potency is the fitted concentration of half-maximal effect). As to conditions: P450-Glo CYP2D6 enzyme, luciferin luminescence, 1 h; series mostly up to 57.4 µM. In outline: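 P450-Glo CYP2D6 system: proluciferin substrate converted by enzyme to luciferin, read by luminescence proportional to activity. Enzyme-substrate mix with compound 10 min at room temperature, then NADPH regeneration 1 h before detection reagent.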
With `COc1ccc(-c2nc(-c3ccc(-c4cccc(Cl)c4)o3)[nH]c2-c2ccc(OC)cc2)cc1`, the Potency entry was “inactive”. In the case of `O=[N+]([O-])c1cn2c(n1)OCC(OCc1ccc(OC(F)(F)F)cc1)C2` (centres undefined), the Potency entry was “inactive”.

Regarding `Cc1cc(Nc2ncc3cc(-c4c(Cl)cccc4Cl)c(=O)n(C)c3n2)ccc1F`, the Potency entry was “inactive”. Take `COc1ccc(-n2[nH]c(=O)c3[nH]c4cc(Cl)ccc4c(=O)c3c2=O)c(C)c1`: the Potency result is “inactive”. For `CC(=O)NC[C@H]1CN(c2ccc(N3CCN(C(=O)CO)CC3)c(F)c2)C(=O)O1`, the Potency entry was “inactive”.

Take `CN(C)CCn1cc(S(=O)(=O)c2cccc(F)c2)c2cccnc21`: the Potency was 21.3 µM (active).

As to `OC1CCC(Nc2ncc3nc(Nc4c(F)cc(F)cc4F)n([C@H]4CCOC4)c3n2)CC1` (some centres undefined), the Potency entry was “inactive”. On to `Cn1ncnc1COc1nn2c(-c3cc(F)ccc3F)nnc2cc1C(C)(C)C`, for which the Potency result was “inactive”.

With `CC[C@@](C)(Nc1ccnc(-c2c[nH]c3ncccc23)n1)C(=O)NCC(F)(F)F`, the Potency was 16.9 µM (active). In the case of `CC(C)(C)NS(=O)(=O)c1cncc(-c2cc(F)c3nc(N)nn3c2)c1`, the Potency entry is “inactive”.

On to `c1cc(OCCCN2CCCCC2)ccc1CN1CCCCC1`, for which the Potency result was “inactive”.

As to `COC(=O)[C@@]1(c2ccc(C)cc2)C[C@H]1CN1CCC(O)(c2ccccc2)CC1`, the Potency is 2.68 µM (active). Regarding `Oc1ccc2nc(CN3CCC(Cc4ccccc4F)CC3)[nH]c2c1`, the Potency was 0.0379 µM (active). As to `CCN(CC)Cc1ccc(C(=O)N(CCc2ccccc2OC)[C@@H]2CCNC2)cc1`, the Potency is 13.5 µM (active). `CS(=O)(=O)c1ccc([C@H](CC2CCCC2)C(=O)Nc2nccs2)cc1`: the Potency is 10.7 µM (active).

For `CS(=O)(=O)NCC1CCC(Nc2nc3c(s2)CCSc2ccccc2-3)CC1` (centres undefined), the Potency was 10.7 µM (active). Turning to `CC(C)(C)CCN1C[C@@H]2C(CNC(=O)c3cc(Cl)cc(Cl)c3)[C@@H]2C1` (some centres undefined), the Potency is 3.79 µM (active).

Turning to `CNS(=O)(=O)CC1CCC(N(C)c2ncnc3[nH]ccc23)CC1` (centres undefined), the Potency entry was “inactive”. With `C=C(F)c1sc(CNCCCNc2cc(=O)c3ccccc3[nH]2)c(C)c1Br`, the Potency is 1.07 µM (active). Regarding `CCC(CC)C(=O)Nc1sc2c(c1C#N)CCC(C(C)(C)CC)C2` (centres undefined), the Potency result is “inactive”. As for `CCc1cccc(CC)c1NC(=O)c1nn(C)c2c1CCc1cnc(Nc3ccc(C(=O)NC4CCN(C)CC4)cc3OC(F)(F)F)nc1-2`, the Potency was 9.28 µM (active). As to `Cc1cccc(-c2[nH]c(Cc3cccc(C(N)=O)c3)nc2-c2ccc3nccnc3c2)n1`, the Potency is 13.5 µM (active). On the same count and under the same terms, under `CCCC(=O)C1CCN(c2ncnc3c2CN(C(=O)c2ccc(-c4ccccc4)cc2)CC3)CC1` stands 21.3 µM (active); under `Nc1nc2c(c(N3CCNCC3)n1)CCC1=C2[C@@H]2CCCC[C@@H]2O1`, 19 µM (active); under `Cc1noc(-c2ccc(-c3ccc(CC(=O)O)cc3)cc2)c1NC(=O)O[C@H](C)c1ccccc1`, “inactive”. Take `CC1CCCCN1S(=O)(=O)c1ccc(N2CCCC2=O)cc1` (centres undefined): the Potency result was “inactive”.

Regarding `Cc1ccc(S(=O)(=O)Nc2ccccc2N2CCCCC2)s1`, the Potency result is “inactive”. As for `C=CC(=O)Nc1cc(Nc2nccc(-c3c[nH]c4ccccc34)n2)c(OC)cc1N(C)CCN(C)C`, the Potency entry was “inactive”. With `O=S(=O)(NC1CCC(c2cc(F)ccc2F)(S(=O)(=O)c2ccc(Cl)cc2)CC1)C(F)(F)F` (centres undefined), the Potency is 19 µM (active). On the same count and under the same terms, for `O=C(Nc1ccc(-c2ccncc2)cc1)N[C@H](CO)c1ccccc1` the value was 10.7 µM (active); for `COc1cc2ncnc(Nc3ccc(O)cc3)c2cc1OC`, “inactive”; for `Cn1nc(C(C)(C)C)cc1C(=O)NC(Cc1cccc(Cl)c1)C(=O)NCC#N` (centres undefined), 15.1 µM (active). Regarding `COc1cc(Nc2nc3ccccc3nc2NS(=O)(=O)c2ccc(NC(=O)c3ccc(OC)c(C)c3)cc2)cc(OC)c1`, the Potency result was “inactive”. Turning to `Cc1ccc(S(=O)(=O)n2ccc(-c3c(-c4ccc(Cl)cc4)noc3C)n2)cc1`, the Potency entry was “inactive”. Regarding `Cc1csc(NC(=O)c2ccc(COc3cccc(Cl)c3)o2)n1`, the Potency is 19 µM (active).

Values taken from PubChem BioAssay (NCATS).
